Results on 59 compounds are retold here after PubChem BioAssay AID588413 (Sanford-Burnham Center for Chemical Genomics, 2011).

The term inhibition denotes the relative decrease from the control value, in per cent.

About 2,500 (0.74%) of roughly 340,000 compounds were called active.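 Rule for the calls: active = inhibition above about 55% (limit read from the data); inactive = the rest.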 The entries come from a sample that favours actives as a whole.

The experiment in a line: blockers of Gli reporter signaling – luciferase luminescence, Sufu-KO-LIGHT cells, uHTS, primary screen (AID 588413).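 Note: 0% = DMSO-treated cells and 100% = wells with medium but no cells.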 The settings on record: Sufu-KO-LIGHT fibroblasts, at 5 µM, stronger effect = higher value.
`CNCC(O)c1ccc(O)c(O)c1` (centres undefined): the inhibition was -2.95% (inactive). Regarding `C[C@H](CO)N1C[C@H](C)[C@@H](CN(C)Cc2ccc(-c3ccccc3)cc2)Oc2ccc(NC(=O)Cn3cnnn3)cc2C1=O`, the inhibition is -7.22% (inactive). `COC[C@@H]1NS(=O)(=O)c2ccc(Br)cc2O[C@H]1c1ccccc1`: the inhibition was 15.6% (inactive). Regarding `COc1cccc(CC(=NO)c2cccc(OC)c2)c1`, the inhibition is -2.96% (inactive). For `CC(=O)c1cccc(CN2CCC(CO)(Cc3ccccc3)CC2)c1`, the inhibition is 30.4% (inactive). For `CC(=O)c1c(C)[nH]c(C(=O)OCC(=O)Nc2sc3c(c2C#N)CCCC3)c1C` the value was 69.3% (active); for `COc1ccccc1CN1CCN(C(c2ccccc2)c2ccccc2)CC1`, 25.4% (inactive).

Consider `N=C1C(c2nc3ccccc3s2)=C(O)CN1NC(=O)c1ccc([N+](=O)[O-])cc1`, for which the inhibition was -3.9% (inactive).

For `CN1CCN(C(=O)/C(=C\c2ccc3c(c2)OCO3)NC(=O)c2cccs2)CC1`, the inhibition is -0.95% (inactive). As for `Cc1ccc(-c2cn3cc(C)ccc3n2)cc1`, the inhibition was 63.8% (active).

In the case of `O=C(CCN1C(=O)c2ccccc2C1=O)C1=NN[C@@H]2C(=O)N(c3ccc(F)cc3)C(=O)[C@H]12`, the inhibition was 27.5% (inactive). For `Cc1cc(C(=O)CSc2nc(N)cc(=O)[nH]2)c(C)n1CCc1ccc(Cl)cc1` the value was 0.27% (inactive). For the compound `O=C(Cn1cc(C(=O)C2CC2)c2ccccc21)Nc1ccccc1Cl`, the inhibition was 60.8% (active). In the case of `COC(=O)c1sc(NC(=S)NC(=O)c2ccc(C)cc2)nc1C`, the inhibition is -41.9% (inactive).

In the case of `CCCOc1ccc(Cn2c(O)cc(=O)[nH]c2=O)cc1`, the inhibition was 9.29% (inactive). Regarding `CCCCn1nc(C(=O)Nc2cccc(C(=O)NC3CC3)c2)c2ccccc2c1=O`, the inhibition is -0.59% (inactive). Regarding `O=C(CCc1ccccc1)Nc1ccnn1C1CCN(Cc2ccc(OCCO)cc2)CC1`, the inhibition is 11.7% (inactive). Next, `CCOc1ccc(NC(=O)N(CC(C)C)CC(C)C)cc1`: -3.25% (inactive); `CSc1ccccc1NC(=O)Cc1ccc(Br)cc1`: 1.53% (inactive). `COc1ccc(-n2nnc3c(=O)n(CC(=O)OCc4ccccc4)cnc32)cc1`: the inhibition is 1.46% (inactive).

Turning to `Nc1nc(SCC(=O)Nc2ccc(Cl)c([N+](=O)[O-])c2)n[nH]1`, the inhibition was -5.39% (inactive). Consider `O=C(O)C(c1cccs1)C1(O)CCCCC1` (centres undefined), for which the inhibition was 6.95% (inactive).

Consider `COc1cccc(-n2nc(C(=O)N3CCN(Cc4ccccc4)CC3)c3ccccc3c2=O)c1`, for which the inhibition is 11% (inactive). For `COc1ccc(Cc2nnc(N/N=C/c3ccccc3O)[nH]c2=O)cc1OC` the value was 88.1% (active); for `Cc1ccc(C)c(NS(=O)(=O)c2c(C)[nH]c(C)c2C(=O)N2CCCCC2)c1`, -12.2% (inactive).

For the compound `O=C(C(c1ccccc1)c1ccccc1)N1CCN(CC(O)COc2ccccc2)CC1` (centres undefined), the inhibition was 3.62% (inactive).

`CCN(CC(=O)Nc1ccccc1C(F)(F)F)C(=O)C1CCN(C(=O)Nc2ccccc2)CC1`: the inhibition is 7.33% (inactive). Next, `O=C(NN=Cc1ccc([N+](=O)[O-])cc1)C1CC1`: -2.46% (inactive); `CCCCOC(=O)CNc1nnc(SCC(=O)OCC)[nH]c1=O`: -6.62% (inactive). In the case of `CCOC(=O)c1cnc(-n2nc(C)cc2C)nc1NNc1cc(C)nc(-c2ccccc2)n1`, the inhibition is 80% (active).

Turning to `CC1=C(C(=O)NC2CC(C)(C)Cc3c2cnn3-c2ccc(C)cc2)OCCO1` (centres undefined), the inhibition was 13.4% (inactive). Consider `CCn1nc(C(=O)Nc2ccc(N3CCOCC3)cc2)c2ccccc2c1=O`, for which the inhibition was 6.24% (inactive). On to `O=C(N/C(=C\c1ccc([N+](=O)[O-])cc1)C(=O)N1CCOCC1)c1cccc(Br)c1`, for which the inhibition was 14.4% (inactive).

Consider `Cc1cc([N+](=O)[O-])c(-c2ccc(/C=N/n3cnnc3)o2)cc1Cl`, for which the inhibition was 95.2% (active). `C/C(CC(=O)N1CCN(C=O)CC1)=N\NC(=O)c1ccc(Br)cc1`: the inhibition was 3.23% (inactive). Consider `O=C1/C(=C\c2ccc([N+](=O)[O-])cc2)CS(=O)(=O)C/C1=C/c1ccc([N+](=O)[O-])cc1`, for which the inhibition was 65.4% (active). For `Cc1ccc(N=Cc2c(O)n(-c3nccs3)c(=O)c3ccccc23)c(C)c1` the value was -4.34% (inactive); for `O=C(c1cc(COc2ccc(F)c(F)c2)on1)N1CCOCC1`, -41.7% (inactive). Next, `O=C(NOCc1ccccc1)c1cccc([N+](=O)[O-])c1`: -14.1% (inactive). For `COc1ccc(C(=O)NC2CC(C)(C)Cc3c2cnn3-c2ccccc2)c(OC)c1` (centres undefined), the inhibition is 14% (inactive). Consider `COc1ccc(Br)cc1/C=N/Nc1ccc(Cl)c(C(=O)O)c1`, for which the inhibition was 8.66% (inactive).

For `COc1cccc(/C=N/Nc2ncc(C(F)(F)F)cc2Cl)c1O`, the inhibition is 59.1% (active). Next, `CN(CC(=O)O)C(=O)c1ccccc1`: -17.4% (inactive); `Cc1cc(C)c(C=NNc2nc3c([nH]2)c(=O)n(C)c(=O)n3C)c(C)c1`: 1.9% (inactive); `CCOc1ccc(NS(=O)(=O)c2ccc(C)c(C(N)=O)c2)cc1`: 29.7% (inactive).

Regarding `O=C1/C(=C/c2ccc(F)cc2)SC(=S)N1CCCC(=O)N1CCCCC1CCO` (centres undefined), the inhibition is -14.7% (inactive). With `COc1cccc2cc(C(=O)N3CCN(C(=O)c4ccccc4)CC3)c(=O)oc12`, the inhibition was 0.62% (inactive). On to `Cc1cc(C(=O)N/N=C/c2ccccn2)c2ccccc2n1`, for which the inhibition is 1.36% (inactive). For `Cc1ccc(C(CNC(=O)Nc2cccc(C)c2)N2CCN(C)CC2)cc1` (centres undefined) the value was 44.3% (inactive); for `Cc1ccc(NC(=O)CN(C)CC(=O)Nc2cccc(F)c2)cc1[N+](=O)[O-]`, 67.2% (active).

Consider `CN(C)c1cc[n+](Cc2ccccc2)cc1`, for which the inhibition is 55.3% (active). For the compound `CC(=O)OCCC(C)C`, the inhibition was 57.4% (active).

`Cc1ccc(-c2c[n+](CC(=O)Nc3ccccc3)c3n2CCC3)cc1`: the inhibition is -11.4% (inactive). Take `O=C(CCS(=O)(=O)c1cccc2nonc12)NCCc1ccccc1Cl`: the inhibition was 4.43% (inactive). As to `CC1CN(C(=O)c2ccccc2NS(=O)(=O)c2cccc([N+](=O)[O-])c2)CC(C)O1` (centres undefined), the inhibition is -7.72% (inactive). As to `Cc1ccc(CN(CC(=O)NC2CCCCC2)C(=O)c2csnn2)cc1`, the inhibition was -19.5% (inactive). With `O=c1c2ccccc2nc2n1C(CSCc1ccccc1)CS2` (centres undefined), the inhibition is 41.5% (inactive). In the case of `CC(C)OC(=O)c1ccc(NCc2cc(O)ccc2O)cc1Cl`, the inhibition was -6.82% (inactive). As to `CCOc1ccc(C(=O)Nc2nccs2)cc1[N+](=O)[O-]`, the inhibition was -24.3% (inactive).
